Source: PubChem BioAssay (NCATS)
“And” between values parts separate entries of the source, which are not always exact repeats. Equal entries are not always repeated. Records with an inconclusive call do not appear. A call without a number means that no potency is given here. The source made the active and inactive calls. The call rests on the fitted dose curve; in most records, active means well fitted curve in the direction sought with a large enough effect; inconclusive means small, poorly fitted or top-dose-only effect, or another doubt; inactive means no such curve, though single readings can be large; an effect the other way counts as inactive or inconclusive.

Assays:
[1] = target: Cytochrome P450 3A7 (Homo sapiens) (UniProt P24462); test: Cytochrome P450 family 3 subfamily A member 7 (CYP3A7) small molecule antagonists: luciferase biochemical qHTS assay (AID 1963596); conditions: P450-Glo CYP3A7 enzyme luminescence, 1 h; series mostly up to 57.4 µM; further: nearly all actives have a fitted effect of over 40% in size
Cytochrome P450 3A7 (Homo sapiens), sequence (P24462 whole entry, looked up): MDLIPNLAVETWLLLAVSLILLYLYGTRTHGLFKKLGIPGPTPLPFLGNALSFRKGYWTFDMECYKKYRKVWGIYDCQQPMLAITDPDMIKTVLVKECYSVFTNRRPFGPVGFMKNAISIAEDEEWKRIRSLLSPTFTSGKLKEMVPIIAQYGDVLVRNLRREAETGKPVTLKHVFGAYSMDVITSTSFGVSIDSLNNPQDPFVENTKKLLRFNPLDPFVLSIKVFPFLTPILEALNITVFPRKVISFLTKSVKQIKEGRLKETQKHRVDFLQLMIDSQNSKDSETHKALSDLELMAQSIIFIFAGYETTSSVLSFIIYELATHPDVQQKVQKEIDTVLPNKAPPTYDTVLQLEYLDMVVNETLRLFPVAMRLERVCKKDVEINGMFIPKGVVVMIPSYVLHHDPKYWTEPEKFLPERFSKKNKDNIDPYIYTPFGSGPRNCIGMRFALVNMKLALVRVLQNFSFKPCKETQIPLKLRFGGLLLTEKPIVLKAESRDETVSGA
How it was run: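 Recombinant CYP3A7 P450-Glo luminescent assay: enzyme-proluciferin substrate mix preincubated with compound 10 min at room temperature, reaction started with NADPH regeneration system for 1 h. Luciferin detected by luminescence; ketoconazole as positive control.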

[2] = Viability qHTS for spleen associated tyrosine kinase inhibitor (SYKi) naive MV4-11 cells (AID 1963823); conditions: MV4-11 AML viability, CellTiter-Glo luminescence, 72 h; series mostly up to 45 µM; further: nearly all actives have a fitted effect of over 40% in size; further: potency means the concentration at half of the fitted maximal effect
How it was run: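 Luminescence from CellTiter-Glo, developed 10 min at room temperature, gave viability of MV4-11 cells never exposed to SYK inhibitor. Cells (500/well) had been incubated with compounds for 72 hr under standard culture conditions.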

[3] = Viability qHTS for spleen associated tyrosine kinase inhibitor (SYKi) drug resistant MV4-11 cells (AID 1963824); conditions: SYKi-resistant MV4-11 viability, CellTiter-Glo, 72 h; series mostly up to 45 µM; further: nearly all actives have a fitted effect of over 35% in size; further: potency means the concentration at half of the fitted maximal effect
How it was run: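 SYK-inhibitor-resistant MV4-11 AML cells were seeded at 500 per well onto compound and cultured 72 hours (37 °C, 5% CO2). CellTiter-Glo was then added, and after 10 min at room temperature, luminescence gave viability.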

[4] = Cellular viability qHTS for adrenocortical cancer (ACC) cell line NCI-H295R (AID 1963990); conditions: CellTiter-Glo ATP luminescence, 48 h; series mostly up to 46.1 µM; further: nearly all actives have a fitted effect of over 60% in size; further: potency means the concentration at half of the fitted maximal effect
How it was run: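 CellTiter-Glo ATP luminescence, read 48 h after compound addition, measured viability of NCI-H295R adrenocortical cells grown serum-free with ITS. Final concentrations spanned up to 46 uM. Data normalized to DMSO and doxorubicin, fitted for IC50 and maximal response.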

[5] = Quantitative highthroughput screen to assess conditional lethalithy of NOMO1 cells grown in RPMI1640 with untreated serum (RPMI+s) (AID 1963876); conditions: NOMO1 AML cells in RPMI+serum, CellTiter-Glo viability, 48 h; series mostly up to 45.8 µM; further: nearly all actives have a fitted effect of over 35% in size
How it was run: (§1)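 Each medium arm—HPLM with 10% dialyzed FBS, or RPMI1640 with 5 mM glucose and 10% untreated or dialyzed FBS—was screened against an 11-point, 3-fold compound titration for 48 h at 37 °C, with CellTiter-Glo luminescence as endpoint.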

[6] = Quantitative highthroughput screen to assess conditional lethalithy of NOMO1 cells grown in RPMI1640 with dialyzed fetal bovine serum (RPMI+ds) (AID 1963877); conditions: NOMO1 in RPMI+dialyzed FBS viability, ATP luminescence, 48 h; series mostly up to 45.8 µM; further: nearly all actives have a fitted effect of over 30% in size
How it was run: as §1

[7] = Quantitative highthroughput screen to assess conditional lethalithy of NOMO1 cells grown in Human Plasma-Like Medium with dialyzed fetal bovine serum (HPLM+ds) (AID 1963878); conditions: NOMO1 AML cells in HPLM+ds, CellTiter-Glo viability, 48 h; series mostly up to 45.8 µM; further: nearly all actives have a fitted effect of over 35% in size
How it was run: as §1

[8] = Quantitative highthroughput screen to assess conditional lethalithy of P12 Ichikawa cells grown in Human Plasma-Like Medium with dialyzed fetal bovine serum (HPLM+ds) (AID 1963879); conditions: ATP luminescence, 48 h; Potency: viability; series mostly up to 45.8 µM; further: nearly all actives have a fitted effect of over 35% in size
How it was run: as §1

[9] = Quantitative highthroughput screen to assess conditional lethalithy of P12 Ichikawa cells grown in RPMI1640 with dialyzed fetal bovine serum (RPMI+ds) (AID 1963880); conditions: ATP luminescence, 48 h; Potency: P12-Ichikawa viability; series mostly up to 45.8 µM; further: nearly all actives have a fitted effect of over 35% in size
How it was run: as §1

[10] = Quantitative highthroughput screen to assess conditional lethalithy of P12 Ichikawa cells grown in RPMI1640 with untreated serum (RPMI+s) (AID 1963881); conditions: ATP luminescence, 48 h; Potency: viability; series mostly up to 45.8 µM; further: nearly all actives have a fitted effect of over 35% in size
How it was run: as §1

[11] = Quantitative highthroughput screen to assess conditional lethalithy of SEM cells grown in Human Plasma-Like Medium with dialyzed fetal bovine serum (HPLM+ds) (AID 1963882); conditions: SEM B-ALL cells in HPLM+ds, CellTiter-Glo viability, 48 h; series mostly up to 45.8 µM; further: nearly all actives have a fitted effect of over 35% in size
How it was run: as §1

[12] = Quantitative highthroughput screen to assess conditional lethalithy of SEM cells grown in RPMI1640 with unreated serum (RPMI+s) (AID 1963883); conditions: SEM B-ALL cells, CellTiter-Glo viability, 48 h; series mostly up to 45.8 µM; further: nearly all actives have a fitted effect of over 35% in size
How it was run: as §1

[13] = Quantitative highthroughput screen to assess conditional lethalithy of SEM cells grown in RPMI1640 with dialyzed fetal bovine serum (RPMI+ds) (AID 1963884); conditions: SEM B-ALL cells, RPMI+dialyzed FBS, CellTiter-Glo viability, 48 h; series mostly up to 45.8 µM; further: nearly all actives have a fitted effect of over 35% in size
How it was run: as §1

[14] = Cellular viability qHTS for adrenocortical cancer (ACC) cell line SW-13 (AID 1963989); conditions: SW-13 ACC cells viability, CellTiter-Glo, 48 h; activity (max response): active compounds read low;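 further: cells grown in serum-free medium with ITS supplement; nearly all actives have a fitted effect of over 65% in size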
How it was run: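 Viability was read as CellTiter-Glo luminescence after 48 h compound treatment (up to 46 uM final) of SW-13 cells grown serum-free; titration curves were fit with a four-parameter logistic model to give IC50 and efficacy.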

SMILES: NC(=O)NS(=O)(=O)c1ccc(N)cc1
- Potency [1]: inactive
- Potency [2]: inactive
- Potency [3]: inactive
- Potency [4]: inactive

SMILES: NC/C=C/C(=O)O
- Potency [1]: inactive
- Potency [2]: inactive
- Potency [3]: inactive
- Potency [4]: inactive

SMILES: CCN(C)C(=O)Oc1cccc([C@H](C)N(C)C)c1
- Potency [1]: inactive
- Potency [2]: inactive
- Potency [5]: inactive
- Potency [6]: inactive
- Potency [7]: inactive
- Potency [8]: inactive
- Potency [9]: inactive
- Potency [10]: inactive
- Potency [11]: inactive
- Potency [12]: inactive
- Potency [13]: inactive
- activity (max response) [14]: 11.5% (inactive)
- Potency [4]: inactive

SMILES: CC[C@H](C)C(=O)O[C@H]1C[C@H](O)C=C2C=C[C@H](C)[C@H](CC[C@@H](O)C[C@@H](O)CC(=O)O)[C@H]21
- Potency [1]: inactive
- Potency [2]: inactive
- Potency [5]: inactive
- Potency [6]: inactive
- Potency [7]: inactive
- Potency [8]: inactive
- Potency [10]: inactive
- Potency [11]: inactive
- Potency [12]: inactive
- activity (max response) [14]: -19.4% (inactive)

SMILES: COc1cc(NS(=O)(=O)c2ccc(N)cc2)ncn1
- Potency [1]: inactive
- Potency [2]: inactive
- Potency [3]: inactive
- Potency [4]: inactive

SMILES: Nc1nnnn1-c1ccccc1
- Potency [1]: inactive
- Potency [2]: inactive
- Potency [3]: inactive
- Potency [4]: inactive

SMILES: Cc1cccc(C)c1OCC(C)N (stereo unspecified)
- Potency [1]: inactive
- Potency [2]: inactive
- Potency [3]: inactive
- Potency [4]: inactive

SMILES: CC[N+](CC)(CC)CCOC(=O)C(C1CCCC1)C1CCCC1
- Potency [1]: inactive
- Potency [2]: 18.8 µM (active)
- Potency [3]: 11.9 µM (active)
- Potency [4]: inactive

SMILES: Cc1c(NC(=O)c2cccnc2)c(=O)n(-c2ccccc2)n1C
- Potency [1]: inactive
- Potency [2]: inactive
- Potency [3]: inactive
- Potency [4]: inactive

SMILES: NC(N)=NS(=O)(=O)c1ccc(N)cc1
- Potency [1]: inactive
- Potency [2]: inactive
- Potency [3]: inactive
- Potency [4]: inactive

SMILES: CN(C)[C@@H]1C(=O)C(C(N)=O)=C(O)[C@@]2(O)C(=O)C3=C(O)c4c(O)cccc4C[C@H]3C[C@@H]12
- Potency [1]: inactive
- Potency [2]: inactive
- Potency [3]: inactive
- Potency [4]: inactive

SMILES: CN(C)c1cc(NC(=O)CNC(C)(C)C)c(O)c2c1C[C@@H]1C[C@H]3[C@H](N(C)C)C(=O)C(C(N)=O)=C(O)[C@@]3(O)C(=O)C1=C2O
- Potency [1]: inactive
- Potency [2]: inactive
- Potency [5]: inactive
- Potency [6]: inactive
- Potency [7]: inactive
- Potency [8]: inactive
- Potency [9]: inactive
- Potency [10]: inactive
- Potency [11]: inactive
- Potency [12]: inactive
- Potency [13]: inactive

SMILES: O=C(N[C@H]1CCC[C@H](CO)C1)C1CCN(c2nc3cc(Cl)c(-c4ccc(Cl)cc4)cc3o2)CC1
- Potency [1]: inactive
- Potency [2]: 16.6 µM (active)
- Potency [3]: 16.6 µM (active)
- Potency [4]: 12.6 µM (active)

SMILES: O=NN(CCCl)C(=O)NC1CCCCC1
- Potency [1]: inactive
- Potency [2]: inactive
- Potency [5]: inactive
- Potency [6]: inactive
- Potency [7]: inactive
- Potency [8]: inactive
- Potency [9]: inactive
- Potency [10]: inactive
- Potency [11]: inactive
- Potency [12]: inactive
- activity (max response) [14]: 15.5% (inactive) and -13.1% (inactive)
- Potency [4]: inactive

SMILES: O=C(O)c1ccccc1S
- Potency [1]: inactive
- Potency [2]: inactive
- Potency [3]: inactive
- Potency [4]: inactive

SMILES: Nc1nc(N)nc(-c2cc(Cl)ccc2Cl)n1
- Potency [1]: inactive
- Potency [2]: inactive
- Potency [5]: inactive
- Potency [6]: inactive
- Potency [7]: inactive
- Potency [8]: inactive
- Potency [9]: inactive
- Potency [10]: inactive
- Potency [13]: inactive
- activity (max response) [14]: 2.1% (inactive) and -6.28% (inactive)
- Potency [4]: inactive
